A selection: hits, their analogues and other compounds. The true share with any hit is near 5.9%.
S2 tox = viability counter-screen for ATXN expression inhibitors. S2 cells (HEK-293 line with an ATXN2-luciferase reporter) viability, CellTiter-Fluor protease fluorescence, 24 h. 0.49% of 400,000 active. Potency, µM (titrated, usually from 56.7 µM), most hits filed as cytotoxic; also: nearly all actives have a fitted effect of over 40% in size
KB-3-1 cytotox = kills parental KB-3-1 adenocarcinoma cells. KB-3-1 viability, CellTiter-Glo ATP luminescence, 72 h. 1.4% of 400,000 active. Potency, µM (titrated, usually from 46.1 µM), actives largely listed as cytotoxic. AID 1347075; also: % is scaled to controls: 0 for no effect and ±100 for the full control effect; nearly all actives have a fitted effect of over 60% in size
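KB-3-1 parental drug-naive adenocarcinoma cells in DMEM/10% FBS, incubated 72 h at 37 C with pin-transferred compounds across a concentration series. Viability by CellTiter-Glo luminescence; concentration-response curves fitted after normalization.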
TGFb inhibitor = inhibitors of TGF-b signaling; AID 588855; 1.2% of 410,000 active; Potency, µM (series often up to 46.1 µM), for the others: at the highest dose activity, negative = inhibition, actives largely listed as inhibitors; HepG2 CAGA-GFP TGF-b/SMAD3 reporter, GFP fluorescence, 18 h; TGF-beta stimulated, 500 pg/mL final; also: % is scaled to controls: 0 for no effect and ±100 for the full control effect; nearly all actives have a fitted effect of over 65% in size
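Cell-based qHTS in HEPG2 carrying a CAGA-GFP Smad reporter; compounds added before 500 pg/mL final TGF-beta, 18 h incubation at 37 degrees C, GFP fluorescence quantified per cell by imaging cytometry.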
ATXN2 expr inh = ATXN2 expression inhibition | HEK-293 ATXN2-luciferase reporter, luminescence, 24 h | Potency, µM (top dose mostly 57 µM), for the others: at the top dose activity change, negative = inhibition, actives largely listed as inhibitors | 0.72% of 360,000 active; also: % is scaled to controls: 0 for no effect and ±100 for the full control effect; nearly all actives have a fitted effect of over 55% in size
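ATXN2-luciferase reporter cells (luciferase flanked by upstream and downstream ATXN2 gene portions) were treated 24 h at 37 °C with compounds at up to 57 uM. SteadyGlo luminescence gave expression; GF-AFC fluorescence gave viability.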
KB-V1 MDR tox = kills drug-selected multidrug resistant KB-V1 cells; 3.4% of 400,000 active; KB-V1 MDR cells viability, CellTiter-Glo, 72 h; AID 1347076; Potency, µM (highest dose often 46.1 µM), actives largely listed as cytotoxic; also: % is scaled to controls: 0 for no effect and ±100 for the full control effect; nearly all actives have a fitted effect of over 60% in size
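Compound-treated KB-V1 multidrug-resistant cells, 72 h, 37 degrees C; viability by CellTiter-Glo. Fitted qHTS curves give the values.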
HepG2 viability = counter-screen for TGF-b inhibitors: cytotoxicity in HepG2 cells | HepG2 CAGA-GFP viability, ATP luminescence, 18 h | Potency, µM (top dose mostly 46.1 µM), for the others: top-dose activity change, negative = cytotoxicity, actives largely listed as cytotoxic | 0.76% of 410,000 active | AID 588856
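HepG2 CAGA-GFP cells (1000/well, DMEM with 1% FBS) received compound, then TGF-beta at 500 pg/mL final, and were incubated 18 hours at 37 degrees C. Viability was read by CellTiter-Glo luminescence. Media-only wells were set as complete cell-killing and DMSO as no toxicity.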
* = called active by the depositor; i = inactive; u = inconclusive; x = no result shown. Calls follow the shape of the dose curve; as a rule, active = well fitted curve in the direction sought with a large enough effect; inconclusive = small, poorly fitted or top-dose-only effect, or another doubt; inactive = no such curve, though single readings can be large; an effect the other way counts as inactive or inconclusive. Potency is read from the fitted curve at half-maximal effect.

SMILES	S2 tox	KB-3-1 cytotox	TGFb inhibitor	ATXN2 expr inh	KB-V1 MDR tox	HepG2 viability
O=C(/C=C/[C@H]1O[C@@H](n2cnc3c(NC(=O)c4ccccc4)ncnc32)[C@H](O)[C@@H]1O)NCc1cccc2ccccc12	i	i	-5%	5%	i	1%
c1ccc2[nH]c(-c3ccc4c(c3)OCO4)nc2c1	u	u	3%	20%	13µM*	-64%
COc1ccccc1Cn1c(C2CC(=O)N(c3ccccc3OC)C2)nc2ccccc21 (stereo not given)	u	i	13µM*	-29%	i	-23%
CCOc1ccc(Cl)cc1S(=O)(=O)N1CCN(c2ccc(C)c(C)c2)CC1	i	i	-2%	-17%	15µM*	-8%
CC(C)C[C@H](N)c1nnc(S(=O)(=O)Cc2cccc(F)c2)o1	x	i	18µM*	u	i	-90%
CCC(CC)C(=O)Nc1nnc2n1CCS2	i	i	8%	3%	i	-5%
Clc1ccc(C[n+]2cc(-c3ccccc3)n3c2CCCCC3)c(Cl)c1	u	2.1µM*	u	u	u	-31%
CN(C)c1ccc(-c2noc(C3CCN(S(=O)(=O)c4cccc(Cl)c4)CC3)n2)cc1	i	16µM*	-18%	-21%	6.5µM*	-23%
CC1(Cc2ccc(OC(F)(F)F)cc2)C(=O)Nc2c(Cl)ccc(Cl)c21 (stereo not given)	u	i	16µM*	u	i	-113%
CCOc1ccc(Br)cc1CC(=O)O	i	i	8%	-12%	i	0%
COc1ccc2nc(C)cc(SCC(=O)Nc3c(C)cccc3C)c2c1	i	i	3%	-3%	u	6%
COc1ccc(CN(CCC(c2ccccc2)c2ccc(OC(C)C)cc2)C(=O)CCl)cc1OC (stereo not given)	x	10µM*	u	u	8.2µM*	10µM*
COc1ccc2c(ccc[n+]2CC(=O)c2ccc(C)cc2)c1	i	u	-19%	-25%	i	-3%
Cc1ccsc1CN(C)c1ncnc2ccc(-c3ccc4c(c3)OCO4)cc12	x	u	x	x	i	x
O=c1cc(N2CCN(c3cccc(Cl)c3)CC2)[nH]c(=O)n1C1CCCCC1	i	u	1%	u	u	4%
CCN(CC)C1Oc2cc3c(cc2C(c2cc(OC)c(O)c(OC)c2)C1C)OCO3 (stereo not given)	u	u	0%	-20%	u	9%
CCc1nc(SCCO)c2oc3ccccc3c2n1	i	u	5%	9%	u	-21%
COc1cc(OC)c(C2CC(=O)Nc3ccc4ccccc4c32)cc1OC (stereo not given)	u	i	u	-22%	i	-21%
C[C@@H]1CN(Cc2ccc3c(c2)CN(C(=O)CCc2nc4ccc(F)cc4[nH]2)CCO3)C[C@H](C)O1	i	x	x	x	x	x
COc1ccc(CNc2oc(-c3ccc(COc4ccccc4C)o3)nc2C#N)cc1	u	u	-11%	-1%	i	14µM*
COc1cccc(NC(=O)N(Cc2ccco2)C(C)c2cccs2)c1 (stereo not given)	i	i	-1%	6%	i	-16%
COC(=O)c1scc(-c2ccc(C)cc2)c1S(=O)(=O)N1CCN(c2ccc(F)cc2)CC1	i	i	u	3%	i	-17%
CC(C)C[C@@H](N)[C@H](O)C(=O)N[C@H](C(=O)N[C@H](C(=O)N[C@@H](CC(=O)O)C(=O)O)C(C)C)C(C)C	x	x	x	-11%	x	x
CC(C)C[C@@H](CN1CCC[C@@H]1CN1C(=S)NC[C@@H]1Cc1ccccc1)N1C[C@H](Cc2ccc(O)cc2)N(CCc2ccccc2)C1=S	u	i	u	-27%	u	-24%
COC(=O)C1CCN(Cc2ccc3c(c2)CN(C(=O)C(C)N2CCOCC2)CCO3)CC1 (stereo not given)	i	x	x	x	x	x
SMILES	S2 tox	KB-3-1 cytotox	TGFb inhibitor	ATXN2 expr inh	KB-V1 MDR tox	HepG2 viability
O=C(CN1CCC(NC(=O)c2ccccc2)CC1)NCc1ccccc1F	i	i	5%	-2%	i	-40%
COc1ccc(CNC(=O)c2cc3c(C)nc4ccccc4c3o2)c(OC)c1	u	u	-26%	-31%	12µM*	-28%
CC/C(=C\c1ccc(C(=O)OC)cc1)c1cc(OC)cc2oc3ccccc3c12	x	i	-29%	x	i	-32%
Cc1cc(C)c2nc(N(CCCN(C)C)C(=O)c3ccc4c(c3)OCCO4)sc2c1	u	u	u	u	26µM*	-118%
Cn1nnnc1Sc1ncnc2scc(Br)c12	i	i	2.2µM*	18µM*	i	-37%
COP(=O)(OC)c1nc(-c2ccccc2)oc1NCc1ccccc1	i	i	-12%	-10%	i	-21%
COc1ccc(CC2(CO)CCN(Cc3ccc(NC(C)=O)cc3)CC2)cc1	i	i	17%	-6%	i	0%
c1ccc(C(Nc2cccnc2)c2ccccc2)cc1	i	i	0%	6%	21µM*	-1%
CCC(C)n1c(SCC(=O)Nc2ccccc2C(F)(F)F)nc2ccsc2c1=O (stereo not given)	i	i	-24%	-19%	23µM*	-2%
COc1ccc(OCCOc2ccc(S(=O)(=O)N3CCCC3)cc2[N+](=O)[O-])cc1	i	u	-29%	-6%	15µM*	-4%
CCC/C=C/c1ccc(CN2C(C(C)C)C(=O)N(Cc3cn(Cc4ccco4)nn3)CCS2(=O)=O)cc1 (stereo not given)	u	i	11µM*	u	i	-109%
CCCCOc1ccc(C(=O)NCCS(=O)(=O)N2CCN(c3ccccc3OC)CC2)cc1	x	x	u	x	x	-11%
O=C(C1CC1)N1CCN(c2nc3ccc(F)cc3s2)CC1	x	x	-17%	x	x	-14%
COc1ccc(-c2cc(C(=O)NCCc3ccccc3)c3c(-c4ccc(Cl)cc4)[nH]nc3n2)cc1	u	i	-24%	-10%	23µM*	-2%
COC(=O)c1ccc(C(=O)OC)c(NC(=S)N2CCCCC2C)c1 (stereo not given)	i	i	19%	20%	15µM*	5%
COc1ccccc1-c1noc(-c2ccccc2C(=O)Nc2cccnc2)n1	i	i	-6%	3%	10µM*	-8%
O=S(=O)(c1ccc2c(c1)OCCO2)N1CCN(CCc2ccccc2)CC1	x	i	0%	x	i	-16%
O=C(CN1CCC(NC(=O)c2ccc(F)cc2)CC1)NCc1ccccc1F	i	i	-13%	11%	12µM*	5%
CCOC(=O)c1ccccc1NC(=O)N1CCN(Cc2cc(=O)n3nc(-c4ccccc4)sc3n2)CC1	i	i	2%	3%	u	0%
O=C(CCCCCCC(=O)Nc1ccccc1)NO	u	8.2µM*	56%	179%	1.3µM*	x

Bioassay records (PubChem BioAssay)
